Test results from PubChem BioAssay AID504558 (Broad Institute, 2011).
Screen size: about 350,000 compounds; about 2,400 (0.69%) were called active. No stated cut-off is given here; in the data, active means inhibition above about 41%; inconclusive means no clear call, values can overlap the other calls; inactive means below that. The entries come from a sample that favours actives as a whole.

Assay: blockers of LMP1-induced NF-kB reporter signal – cell-based, luminescence, single point, primary screen (AID 504558);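 further: 0% = neutral control wells and 100% = reference inhibitor control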
Settings: LMP1-induced NF-kappaB luciferase reporter cells, at 12.5 µM, hits give high values

SMILES | inhibition
Cc1ccccc1-c1ccc2c(c1)O[C@@H](CN(C)Cc1ccc(C(=O)O)cc1)[C@@H](C)CN([C@H](C)CO)S2(=O)=O | 1.79% (inactive)
Cc1cccc(N(C(=O)Cn2nnc(-c3ccc(C)o3)n2)C(C(=O)NC2CCCC2)c2ccncc2)c1 (stereo not drawn) | 9.95% (inactive)
CC(OC(=O)c1ccc(NC(=O)CC#N)cc1)C(=O)Nc1ccc(S(=O)(=O)N2CCCC2)cc1 (stereo not drawn) | -2.22% (inactive)
CC(C)CCC(=O)Nc1cc(S(=O)(=O)N2CCOCC2)ccc1N1CCCC1 | 0.721% (inactive)
C=CCn1c(C)cc(C2=NNC(=NCC)SC2)c1C | 86.2% (active)
O=C(N/N=C/c1ccccn1)c1cccc(NC(=O)c2ccc(Cl)cc2)c1 | -0.655% (inactive)
Cc1ccc(CCNC(=O)CN2C(=O)CSc3ccc(S(=O)(=O)N4CCOCC4)cc32)cc1 | -9.19% (inactive)
Cc1ccc([C@H]2C[C@H](O)[C@@H](n3cc(COC(=O)c4ccccc4)nn3)CN2C(=O)C2CCCCC2)cc1 | 7.15% (inactive)
COc1ccc(NC(=O)c2cc(=O)[nH]c3ccccc23)cc1S(=O)(=O)N1CCOCC1 | -9.47% (inactive)
COc1cccc(NC(=O)N(C)C[C@@H]2Oc3ncc(Br)cc3C(=O)N([C@@H](C)CO)C[C@H]2C)c1 | 1.17% (inactive)
CN(C)/C=C1\C=C(c2ccccc2)OC1=O | -8.13% (inactive)
O=C(NCc1nnnn1-c1ccc(Cl)cc1)c1ccc2c(c1)OCO2 | -8.64% (inactive)
Cc1cc(Cl)ccc1C(=O)C1CCCN(C(=O)c2ccc3c(c2)OCO3)C1 (stereo not drawn) | -1.16% (inactive)
CNC(=S)Nc1ccc([N+](=O)[O-])cc1 | -10.6% (inactive)
OC(COc1ccc2c(c1)CCC2)CN1CCN(c2cccc(Cl)c2)CC1 (stereo not drawn) | -1.09% (inactive)
CCc1ccc(CN(C)C(=O)CCc2nnc(-c3ccc(-c4ccccc4)cc3)o2)nc1 | 5.34% (inactive)
CCN(CC)C(=O)C(C)N1c2cccc3cccc(c23)S1(=O)=O (stereo not drawn) | 11.1% (inactive)
C[C@H]1CN([C@@H](C)CO)S(=O)(=O)c2ccc(-c3cccc(F)c3)cc2O[C@@H]1CN(C)C | -3.16% (inactive)
COc1ccccc1NC(=O)c1ccc2nc(N3C(=O)CCC3=O)sc2c1 | -13.5% (inactive)
Cc1ccsc1C(=O)OCC(=O)c1cc(C)n(CC2CCCO2)c1C (stereo not drawn) | 63.2% (active)
CC1CC(NC(=S)N(C)C)CC(C)(C)C1 (stereo not drawn) | -2.42% (inactive)
Cc1cccc(N(CC(=O)N2CCCC2)S(C)(=O)=O)c1C | -6.4% (inactive)

SMILES | inhibition
CNS(=O)(=O)c1ccc2c(c1)[nH]c(=S)n2C | 8.35% (inactive)
CCN(CC)C(=O)C1=C(C)N(Cc2ccc(OC)cc2)C(=O)C(CC(=O)NCCCCc2ccccc2)C1 (stereo not drawn) | -3.18% (inactive)
CCOC(=O)C1CCN(C(=O)c2ccc3c(=O)n4nc(Nc5ccccc5CC)sc4nc3c2)CC1 | 0.7% (inactive)
Cc1ccc(-c2nnn(CC(=O)N(CCO)C(C(=O)NC(C)(C)C)c3ccncc3)n2)cc1 (stereo not drawn) | -24.9% (inactive)
COc1ncnc2c1ncn2CCCNCCN1CCOCC1 | -1.37% (inactive)
CCN(CC)c1ccc(/C=N/NC(=O)c2cnccn2)c(O)c1 | 66.9% (active)
Cc1nc2ccccc2c(C(=O)O)c1-c1ccccn1 | 3.33% (inactive)
C[C@@H]1CN([C@@H](C)CO)C(=O)c2c(c3ccccc3n2C)-c2ccccc2CO[C@H]1CN(C)C(=O)C1CC1 | -4.84% (inactive)
Cc1cccc(C)c1NC(=S)N1CCCCCC1 | 23.1% (inactive)
O=NN(CCCl)C(=O)NCCc1cccc[n+]1[O-] | 1.36% (inactive)
COc1ccc(-c2cc(C(=O)N3CCN(Cc4ccc5c(c4)OCO5)CC3)on2)cc1OC | 60.2% (active)
O=C(N/N=C/c1ccccc1O)C1CCCC1 | 0.696% (inactive)
CCOc1ccc(S(=O)(=O)NCCC(=O)NNC(=O)c2ccc(F)cc2)cc1 | -8.7% (inactive)
Cc1ccc(C(=O)NC(=S)Nc2ccc(N3CCOCC3)cc2)cc1 | 1.51% (inactive)
O=C(NCC(F)(F)F)c1ccc(S(=O)(=O)NCCc2ccc3c(c2)OCCO3)cc1 | 0.519% (inactive)
C/C(=N\Nc1nncc2ccccc12)c1ccc(Cl)c([N+](=O)[O-])c1 | -18.4% (inactive)
C=CC(=O)OCCOCCOCCOCCOC(=O)C=C | 83.3% (active)
O=C(C1=C[C@H](c2ccc(C(F)(F)F)cc2)C[C@H](OCc2ccc(CO)cc2)O1)N1CCN(Cc2ccccc2)CC1 | -10.6% (inactive)
CCCc1cc(=O)oc2c(C)c(O)c(CN3CCCCC3)cc12 | 5.86% (inactive)
NC1=CC(=O)C(=O)c2cccnc21 | 12.1% (inactive)
COc1ccc(C(=O)N/N=C(\C)CC(=O)Nc2ccc(Cl)cn2)cc1 | -1.25% (inactive)
Nc1nnn(CC(=O)N/N=C/c2ccc(O)cc2)n1 | -8.43% (inactive)

SMILES | inhibition
CC[C@]1(C(=O)OC)[C@H]2C(=O)N(Cc3ccccc3)C(=O)[C@H]2[C@H]2CN=C(SCc3ccccc3)N21 | -0.0665% (inactive)
COc1ccc(C(=O)NCC2CCCO2)cc1S(=O)(=O)NCc1ccc(Cl)cc1 (stereo not drawn) | -0.644% (inactive)
Cc1nnc(N/N=C/c2ccccn2)[nH]c1=O | 60.6% (active)
Cc1cccn2c(=O)c3cc(C(=O)NC4CCCCC4)sc3nc12 | -2.71% (inactive)
COc1cccc2cc(C(=O)N3CCN(C(=O)c4ccccc4)CC3)c(=O)oc12 | -0.766% (inactive)
CC1(C)CC(=O)C=C(N2CCOCC2)C1 | 7.14% (inactive)
O=C(Nc1cccc2ccccc12)NC1CC1 | -3.72% (inactive)
CNC(=O)c1csc(Cc2c(Cl)sc3ccc(Cl)cc23)n1 | 54.8% (active)
Cc1ccc(C(=O)OCC(=O)NC2CCCCCCC2)cc1C | 7.43% (inactive)
CC(C)(C)N(Cc1ccccc1)C(=O)c1ccncc1 | 11.5% (inactive)
O=C(C1=C[C@H](c2coc3ccccc3c2=O)C[C@H](OCc2ccc(CO)cc2)O1)N1CCOCC1 | -1.64% (inactive)
CCCCCOC(=O)c1ccc(N2C(=O)C3C4C=CC(C4)C3C2=O)cc1 (stereo not drawn) | 0.71% (inactive)
COc1ccc(C(=O)OCC(=O)c2cc(C)n(CC3CCCO3)c2C)cc1[N+](=O)[O-] (stereo not drawn) | 12.7% (inactive)
Cc1cc2ccccc2n1CCNC(=O)COc1ccc2ccccc2c1 | 52.5% (active)
Nc1ccccc1-c1nc2ccncc2[nH]1 | 2.17% (inactive)
Cc1ccc(C(=O)NC(C)C(c2cccs2)N2CCOCC2)cc1C (stereo not drawn) | 3.97% (inactive)
O=C1c2ccccc2C(O)N1Cc1ccccc1Cl (stereo not drawn) | -5.54% (inactive)
S=C(Nc1cccnc1)Nc1ccccn1 | -5.41% (inactive)
Cc1cc(C)n(-c2nnc(N3CCN(c4ccccc4)CC3)nn2)n1 | -13.2% (inactive)
COc1ccc(S(=O)(=O)N2CCN(C(=S)NCC3CCCO3)CC2)cc1OC (stereo not drawn) | 74.2% (active)
CC1(C2CC2)NC(=O)N(CC(=O)N2CCN(c3ccccc3F)CC2)C1=O (stereo not drawn) | -9.22% (inactive)
COCCNC(=O)CSc1nc(N)c(NC(=O)c2ccco2)c(=O)[nH]1 | 2.34% (inactive)

SMILES | inhibition
NC(=O)C1(Nc2ccccc2Cl)CCCC1 | -6.12% (inactive)
COC(=O)[C@H]1C[C@H](OC(=O)NCc2ccccc2)[C@@]2(O)CN(S(=O)(=O)c3ccc(C)cc3)CC2[C@H]1C(=O)OC (stereo partly drawn) | -13.5% (inactive)
COC(=O)c1sc(NC(=O)c2ccc(OC)cc2OC)nc1C | 56.8% (active)
COc1ccc(NS(=O)(=O)c2ccc(NC(=S)NC(=O)/C=C/c3ccc(C)cc3)cc2)nn1 | -1.1% (inactive)
COc1ccc(CNc2nccs2)cc1 | 8.57% (inactive)
CCN(CC)C(=O)C1=C(C)N(Cc2ccc(OC)cc2)C(=O)C(CC(=O)NCc2ccco2)C1 (stereo not drawn) | -5.75% (inactive)
CC(OC(=O)c1cccc(S(=O)(=O)N2CCOCC2)c1)C(=O)NCC1CCCCC1 (stereo not drawn) | -1.25% (inactive)
CCOC(=O)c1c(C)[nH]c2c1-c1ccccc1C(=O)C2=O | 92.7% (active)
CCOc1ccc(N/C=C/C(=O)c2ccccc2)cc1 | 82.1% (active)
COc1ccc(NC(=O)CN(C)C(=O)c2cc(C)oc2C)cc1 | -4.83% (inactive)
CCc1noc(C)c1C(=O)OCC(=O)c1ccc(NC(=O)CC(C)C)cc1 | 7.07% (inactive)
CCOc1cc(/C=N/NC(=O)c2c(C)nc3ccc(Cl)cn23)ccc1O | -8.3% (inactive)
C/C(=N\NC(=O)c1ccccc1F)c1ccccn1 | 48.6% (active)
COc1cccc(/C=N\Nc2nncc(-c3ccccc3)n2)c1 | -5.65% (inactive)
C=CCOc1cccc(C2C(C(=O)c3ccc(C)o3)=C(O)C(=O)N2CCN2CCOCC2)c1 (stereo not drawn) | 1.89% (inactive)
COc1ccc(-c2nc(-c3ccccc3)no2)c(OC)c1 | 67.3% (active)
O=C(CCN1CCN(C/C=C/c2ccccc2)CC1)Nc1ccccc1Cl | 5.35% (inactive)
Cc1ccn2cc(C(=O)NC3CCN(Cc4ccccc4)CC3)nc2c1 | 5.73% (inactive)
CCCCN(C(C)=O)c1ccc2c(c1)C1CC2CCN1Cc1ccccc1 (stereo not drawn) | 2.88% (inactive)
COc1ccc(CCNC(=O)C2CCCN2C(=O)Nc2ccccc2)cc1OC (stereo not drawn) | -0.848% (inactive)
Cc1ccc(C(=O)Nc2sc(Cc3ccc4c(c3)OCO4)c(C)c2C(N)=O)cc1 | 81% (active)
CCOC(=O)c1c(C)[nH]c(C)c1S(=O)(=O)NCCCc1ccco1 | -0.931% (inactive)
